EBNA-1 inhibitor = blocks EBNA-1 binding to DNA. EBNA-1 DNA binding, fluorescence polarization. inhibition, % at 14.8 µM. 300,000 tested, 0.34% active. AID 1950; in the data active means inhibition above about 28%
ZTA counter = blocks Epstein-Barr virus ZTA, an EBNA-1 counter-screen | ZTA-DNA binding, fluorescence polarization | AID 2234 | 320,000 tested, 0.15% active | inhibition, % at 11 µM | P03206; in the data active means inhibition above about 33%
Target sequence (P03206 whole entry, looked up): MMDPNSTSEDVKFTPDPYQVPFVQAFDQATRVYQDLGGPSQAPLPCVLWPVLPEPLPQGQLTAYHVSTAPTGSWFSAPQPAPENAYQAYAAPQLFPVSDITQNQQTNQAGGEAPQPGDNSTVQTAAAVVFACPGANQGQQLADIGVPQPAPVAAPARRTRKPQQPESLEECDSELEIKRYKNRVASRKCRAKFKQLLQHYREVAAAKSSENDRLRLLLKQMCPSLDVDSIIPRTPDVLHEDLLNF
aDG glyco up = alpha-DG glycosylation activation; Pro5-aDG cells, alpha-DG glycosylation AlphaScreen (IIH6); 0% Pro5, 100% B10-LARGE cell signal; activation, % at 10 µM; 360,000 tested, 0.22% active; AID 624168;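 active means activation of at least 8% versus controls, or a plate z-score of at least 8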;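 further: Pro5 are CHO cells carrying HIG-tagged alpha-DG that lacks glycosylation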
p47phox inh = blocks human p47phox regulatory protein of NADPH oxidases; P14598; inhibition, % at 24.7 µM; p47phox/p22phox peptide binding, fluorescence polarization, 2 h; 220,000 tested, 0.53% active; AID 1274;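 active means inhibition above about 30%, limit read from the data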
NR1D1 modulator = modulates human Rev-erb alpha binding to DNA | P20393 | Rev-erbα–FITC-DNA binding, fluorescence polarization, 90 min | activity, % at 10 µM | 370,000 tested, 0.79% active | AID 1259318;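 active means activity above about 14%, limit read from the data; passing the limit was not always enough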
PG9 Ab binder = binds the HIV-1 gp120 antibody PG9; TR-FRET gp120-PG9 antibody binding; inhibition, % at 6.7 µM; 360,000 tested, 0.43% active; AID 624416; in the data active means inhibition above about 8.5%
PG9 binder conf = confirmation of small molecules binding HIV-1 gp120 antibody PG9. 1,500 tested, 90% active. AID 651571. TR-FRET PG9 antibody binding, biochemical. shares compounds with PG9 Ab binder. inhibition, % at 6.7 µM; in the data active means inhibition above about 9%
PGV04 counter = binds control antibody PGV04 in PG9 binder counter-screen. inhibition, % at 6.7 µM. TR-FRET PGV04 antibody-gp120 binding, biochemical. AID 651604. 1,500 tested, 95% active. shares compounds with PG9 Ab binder; in the data active means inhibition above about 9.5%
Numbers stand for hits. Most compounds without a hit are left out; they make up all but 1.9% or so of the library.

For COC(=O)CSc1nc2cc(C)cc(C)c2cc1C#N the results were EBNA-1 inhibitor inactive, ZTA counter inactive, aDG glyco up inactive, p47phox inh inactive, NR1D1 modulator inactive and PG9 Ab binder inactive.
Screening C=CCn1cnc2sc(C(=O)Nc3ccccc3OC)c(C)c2c1=O returned EBNA-1 inhibitor inactive, ZTA counter inactive, aDG glyco up inactive, p47phox inh inactive, NR1D1 modulator inactive and PG9 Ab binder inactive.
Screening CCc1c(C)sc(NC(=O)CCc2ccc(OC)cc2)c1C(N)=O returned EBNA-1 inhibitor inactive, ZTA counter inactive, aDG glyco up inactive, p47phox inh inactive, NR1D1 modulator inactive and PG9 Ab binder inactive.
Screening Cc1ccc(C(=O)Nc2nnc(COc3ccccc3)s2)cc1 returned EBNA-1 inhibitor inactive, ZTA counter inactive, aDG glyco up inactive, p47phox inh inactive, NR1D1 modulator inactive, PG9 Ab binder 25.4, PG9 binder conf 33.5 and PGV04 counter 39.1.
O=[N+]([O-])c1cccc2[nH]c(CNc3nc(N4CCOCC4)nc4c3ncn4-c3ccsc3)nc12 was read as NR1D1 modulator inactive.
Screening COc1ccc(S[C@]2(C(=O)N3CCN(C(C)=O)CC3)CC(=O)N(S(=O)(=O)c3ccc(F)cc3)[C@@H]2c2ccc(OC)cc2)cc1 returned NR1D1 modulator inactive.
`COc1cccc(C2C(C(=O)c3cc4ccccc4o3)=C(O)C(=O)N2CCN2CCOCC2)c1` (stereo not given) gave EBNA-1 inhibitor inactive, ZTA counter inactive, aDG glyco up inactive, NR1D1 modulator inactive, PG9 Ab binder 14.8, PG9 binder conf 31.1 and PGV04 counter 53.9.
For CCc1cc2cc(C(=O)N3CCN(c4ccccc4)CC3)sc2s1 the results were EBNA-1 inhibitor inactive, ZTA counter inactive, aDG glyco up inactive, p47phox inh inactive, NR1D1 modulator inactive, PG9 Ab binder 20, PG9 binder conf 36 and PGV04 counter 40.
CCCCn1c(NC(=O)c2ccccc2)nc2ccccc21 was read as EBNA-1 inhibitor inactive, ZTA counter inactive, aDG glyco up inactive, p47phox inh inactive, NR1D1 modulator inactive and PG9 Ab binder inactive.
CCOC(=O)N1CCN(C(=O)c2ccc3c(=O)n(Cc4ccc(Cl)cc4)c(=S)[nH]c3c2)CC1 was read as EBNA-1 inhibitor inactive, ZTA counter inactive, aDG glyco up inactive, p47phox inh inactive, NR1D1 modulator inactive and PG9 Ab binder inactive.
For O=C1C=C(O)c2cccc3cccc1c23 the results were EBNA-1 inhibitor inactive, ZTA counter inactive, aDG glyco up inactive, NR1D1 modulator inactive, PG9 Ab binder 49, PG9 binder conf 39 and PGV04 counter 58.
Screening Cc1nnc2c(NCCc3ccccc3)nc3ccccc3n12 returned EBNA-1 inhibitor inactive, ZTA counter inactive, aDG glyco up inactive, NR1D1 modulator inactive, PG9 Ab binder 10.8, PG9 binder conf 49.3 and PGV04 counter 61.9.
`CC(=O)c1ccc(NC(=O)c2ccc(-n3cnnn3)cc2)cc1` gave aDG glyco up inactive, NR1D1 modulator inactive, PG9 Ab binder 17.0, PG9 binder conf 33.1 and PGV04 counter 45.8.
`Cc1ccccc1NC(=O)CSc1nc(N)c(C#N)cc1C#N` gave EBNA-1 inhibitor inactive, ZTA counter inactive, aDG glyco up inactive, p47phox inh inactive, NR1D1 modulator inactive and PG9 Ab binder inactive.
Screening Cc1[nH]c2ccccc2c1C1=CC(=O)C=CC1=O returned aDG glyco up inactive, NR1D1 modulator inactive, PG9 Ab binder 10.4, PG9 binder conf 20.3 and PGV04 counter 25.0.
Screening Cc1ccc(C)c(NC(=O)C2CCCN(S(=O)(=O)c3ccc4[nH]c(=O)ccc4c3)C2)c1 (stereo not given) returned EBNA-1 inhibitor inactive, ZTA counter inactive, aDG glyco up inactive, NR1D1 modulator inactive, PG9 Ab binder 15.9, PG9 binder conf 12.7 and PGV04 counter 20.6.
COC(=O)c1cc(Br)c(=O)n(-c2ccccn2)c1 was read as EBNA-1 inhibitor inactive, ZTA counter inactive, aDG glyco up inactive, p47phox inh inactive, NR1D1 modulator inactive and PG9 Ab binder inactive.
Screening COc1cc(C2C(C(=O)c3ccc(C)o3)=C(O)C(=O)N2CCN2CCOCC2)ccc1OCCC(C)C (stereo not given) returned aDG glyco up inactive, NR1D1 modulator inactive, PG9 Ab binder 12.3, PG9 binder conf 19.5 and PGV04 counter 21.6.

Compound activity from PubChem.
